Values joined by “and” are separate entries in the source; they are usually repeats but may differ in a detail not shown here. Equal entries are not always repeated. Records with an inconclusive call do not appear. Unmarked numbers belong to inactive results. Active and inactive are the calls of the source. Calls follow the shape of the dose curve; as a rule, active = well fitted cell-killing curve with a large enough effect; inconclusive = small, poorly fitted or top-dose-only effect; inactive = flat fitted curve, though single readings scatter.
% is scaled to controls: 0 for no effect and ±100 for the full control effect; potency is read from the fitted curve at half-maximal effect.

This assay can be described thus: Cellular viability qHTS for adrenocortical cancer (ACC) cell line SW-13 (AID 1963989). Also: nearly all actives have a fitted effect of over 65% in size.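 As to activity (max response): cells grown in serum-free medium with ITS supplement.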 The following applies: SW-13 ACC cells viability, CellTiter-Glo, 48 h; activity (max response): active compounds read low. The procedure, abridged:
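Luminescent ATP read-out (CellTiter-Glo, 20 min at room temperature) measured metabolically competent SW-13 cells after 48 h compound treatment. Final concentrations spanned up to 46 uM; bortezomib served as positive control.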
(In general: qHTS replaces the single test concentration by a dilution series.)
For the compound `O=C1OCCN1/N=C/c1ccc([N+](=O)[O-])o1`, the activity (max response) was -0.921%.

With `CC(C)(O)c1ccccc1CC[C@@H](SCC1(CC(=O)O)CC1)c1cccc(/C=C/c2ccc3ccc(Cl)cc3n2)c1`, the activity (max response) is 11.5%.

Regarding `Oc1cccc2[nH]ccc12`, the activity (max response) is 11.5%.

With `C[C@@H](O)[C@@H](C)Oc1nc(Nc2ccc(S(=N)(=O)C3CC3)cc2)ncc1C(F)(F)F` (stereo not given in full), the activity (max response) is 4.29%.

In the case of `FC(F)(F)c1ccc(Nc2nc(-c3c(C(F)(F)F)nc4ccccn34)cs2)cc1`, the Potency is 282 nM (active).

In the case of `O=C(O)C1(C(=O)O)CCC1.[NH2-].[NH2-].[Pt+2]`, the activity (max response) was 10.4%.

In the case of `COc1ccccc1N1CCN(CCCCNC(=O)c2ccc(-c3ccc(C(C)=O)cc3)cc2)CC1`, the activity (max response) was -20.9%.

For `CCc1c(-c2ccccc2C)nc2c(C#N)c[nH]n2c1=O`, the activity (max response) was 6.89% and 1.74%.

Regarding `FC(F)(F)c1ccccc1-n1ccnc1`, the activity (max response) is 17.5%.

For the compound `Nc1ccc(C(=O)OCC(O)CO)cc1` (stereo not given), the activity (max response) was 13.4%.

For `C[C@H]1C[C@H]2[C@@H]3CCC4=CC(=O)C=C[C@]4(C)[C@@]3(Cl)[C@@H](O)C[C@]2(C)[C@@]1(O)C(=O)CO`, the activity (max response) is -3.23%.

With `c1ccc2c(c1)CCc1ccccc1N2`, the activity (max response) is -6.25%.

For the compound `C[C@]12CC[C@@H]3c4ccc(O)cc4CC[C@H]3[C@@H]1CC[C@@H]2OC(=O)CCC1CCCC1`, the activity (max response) is 5.6%.

Turning to `CC(N=C(NC#N)Nc1ccncc1)C(C)(C)C` (stereo not given), the activity (max response) is 1.19%.

For the compound `O=C(C[C@@H]1C/C=C\CCC(=O)O[C@H](c2ccccc2)CNC1=O)NCc1ccc(Cl)cc1`, the activity (max response) is 11.5%.

These data come from PubChem BioAssay (NCATS).
